Reference: PubChem BioAssay AID1508600 (Functional Genomics Laboratory (NCATS/FGL), 2020)
Hit rate of the full screen: of about 53,000 sequences, about 3,700 (7%) were called active. This excerpt belongs to a sample that is enriched for actives. A number with no mark means an inactive call.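 How the source made its calls: active means gene knockdowns whose robust z-score for IL-1 alpha signal is at least 2 or at most -2, so actives lie on both sides; inactive means the rest.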

assay: Components of the Cytosolic LPS Sensing Pathway: Gene Identification via Genome-wide siRNA Screen; details: RAW264.7 macrophages, IL-1a HTRF, actives lie on both sides, screened at 100 nM (by protocol), cells primed 5 h with Pam3CSK4 first;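 further: robust z of the log signal after scaling to non-targeting control siRNA wells of the plate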
Outline: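 Cells (RAW264.7, 1×10^4 per well) were transfected with siRNA at 100 nM and cultured 48h at 37 degrees C. Pam3CSK4 was added for 5 hours; LipidA transfection followed for 24 hour. IL-1a was then measured by HTRF.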

Sequence | z-score
GCCGUAGAUUUCCUUGAGUTT against Isca1 | -0.0435
GGCUGAUUAGAAUACCUCCTT against Adra2b | 0.352
GCAGUUCUCCUAUUUCAUCTT against Cdc45 | 2.03 (active)
CUUGUCAAGUGAUGAAAUGTT against Xlr | -0.546
GGGCCAGAAGAAGAGUCGATT against Mllt6 | -0.304
GCAAAUGAAUCAUGGGUGGTT against Rnf141 | 0.116
GGAGAGCUGGUGUUUUAGATT against Tnfrsf17 | 2.74 (active)
CGCCAAUUCAUCGUUGACUTT against Ccl3 | 0.773
GCUCAUCGAGCCUGUACACTT against Med26 | -0.296
GGAGAAGGAGAUGUCCAAUTT against Guca2b | 0.777
GGUUGUGCAGUUUUAUUUCTT against Tceal1 | -0.176
GGAAUACACUCAAUAUUGATT against Nupl1 | -2.59 (active)
GGAGCUUUCUCAAGAUUCATT against Arid1a | 0.263
GGGAGCAGUCUUCCCUCAUTT against Cox8a | -1.44
GGAAACCUCCGAAAGGCAUTT against Rcor1 | -0.0503
GGUGUUGGAUCAUGAUGUUTT against Nf2 | -2.14 (active)
GGGAUAAAGAUGAAGAACUTT against Tmem167b | 1.31
CCUGAAAGAAAAGAAGGACTT against Ptms | 0.107
GGCAACCAGUCUCAUCAAUTT against Scgb1b27 | -0.927
GCUGUUUCCCAGAGAAGAATT against Defb2 | -0.814
GCAGAUACUGAGAUGCUAUTT against Dkk4 | 2.24 (active)
CCCUUUCAACCAUUAAGCUTT against Kcns2 | 0.243
GGUAUGUCUGCAUAAAUGUTT against Cyp2c38 | 2.74 (active)

Sequence | z-score
GCUGAAUGAUAUGGAACCUTT against Vapa | -1.76
GGUCUCAUAGAGUGUUACUTT against Anapc7 | 4.38 (active)
GAGGUCAUUAUACCAUUGGTT against Tuba3b | 0.554
GCGUGCUUAUGAACAUAGUTT against Spen | 2.02 (active)
GGAGGUAUUAUCUGAAUUGTT against Utp14a | 1.17
GGCUAUACCUUUGACUAUGTT against Csnk1g1 | 0.0256
GGAAUGAAGCCUGAACAGATT against Strc | 0.151
GCUGUCGACUUUAAAAGGUTT against Pcdhga7 | -0.356
CCUAAUCCUGAUAAUUCCATT against Niban2 | -1.54
GGUUAACAUUUUCAGUCAUTT against Itga2 | -0.986
GUAUUAUAGACACCUUGCATT against Phip | -0.835
GCCCAAAGAUGACAUCGUATT against Gars | 1.74
GGAAAAGGUGACCUGUCUCTT against Slc44a1 | -1.77
GGAUCAAGUGGCUGAUUUGTT against Ube2t | -0.457
CCAAAGAGAUAUCCCUCCCTT against Olfr1350 | -0.283
GGCAGACAACGUGUCACCUTT against Aldh1a3 | -0.883
GCAUGUUACUAGGAUAACUTT against Mup20 | 2.27 (active)
GCGUAUUUCCUUUCGGAGUTT against Exoc3 | 0.116
GGCAAAGAUUCCAAAAGAGTT against Bsdc1 | -1.59
GGAGUCCUAGAACACACAGTT against Snap29 | -1.79
CCUUCCAACUCUUCUCCUCTT against H2-T3 | 0.915
GGUCCAUACAAGUGUUUGATT against Camk2b | -0.15
GGUGAUCCAAGACUUCCAGTT against Actl6b | 1.16

Sequence | z-score
GGGCUACUCAAAGAAGAUATT against Galnt5 | -0.357
GCCAUGAGACACCUUCUCUTT against Olfr843 | -1.96
GCAGGUGAAAAGCAAUCCUTT against Prss27 | 1.03
GGCUACUGUAGGAAGAAAUTT against Defb20 | 1.7
GGAAUGACUUUUGAGACAGTT against Cyp1a1 | -0.732
GCUACAGGAUAAGUCCAAUTT against Kpnb1 | -2.01 (active)
GGUAGCCAUAUCUAACAGCTT against Scd1 | -2.02 (active)
GCAUCAUAAUGGGAUGCUGTT against Qrfp | -0.313
GGCACCUUGGAGUUACAUATT against Pcdha10 | -0.24
CGCAUGACCUUCCAGAUGCTT against Myoz1 | 0.49
GGGAGACGGCGAGGUUUUATT against Arl6ip4 | 2.89 (active)
CCAGUGCGUCACUCAGUAATT against Ssmem1 | -1.11
GCAUAAAGCAGUCAUGCUUTT against Gskip | -0.989
GCAAUUUAAGUUUAGGAGATT against Heatr1 | -0.215
GGACCUAAAGAUAAUAAGUTT against Pex3 | -0.481
GGUGCUGAGGCUGAUUCUCTT against Capn15 | 3.35 (active)
GGCUGAGAUCUAGCUUACATT against H3c15 | -3.21 (active)
GGACUUAGACAUCCACCUCTT against Llcfc1 | -1.64
GGUGCUAAAGGACAUAGGUTT against Tmem177 | 3.27 (active)
UUAAGGAAAUGUUCUGUUCTT against Olfr426 | 0.797
GGCUCACUCUCCAUUCUACTT against Asb6 | -0.902
GGAUGUUUGGACAUCAUUUTT against 2610002M06Rik | 0.204
CCUGUAGGGCUUUUUGAAATT against Mex3a | 0.843
